Measurements reported in PubChem BioAssay (NCATS).
Results filed as inconclusive are left out. Active and inactive are the calls of the source. Calls come from the whole dose curve; as a rule, active = well fitted inhibition curve with a large enough effect; inconclusive = small, poorly fitted or top-dose-only effect; inactive = flat fitted curve, though single readings scatter.

The compounds below were run on HACAT (assay: qHTS assay to identify novel small-molecules to repurpose for Merkel cell carcinoma treatment (AID 1296009; note: nearly all actives have a fitted effect of over 60% in size)). Conditions: MCC and control cell lines, CellTiter-Glo viability, 72 h; at 44.8 µM (top of the series) unless noted.
Method in brief: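 After compound transfer in DMSO, plates were kept 72 hr at 37 degree celsius. Luminescent ATP signal from CellTiter-Glo served as viability measure, normalized against DMSO and no-cell controls.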

SMILES	outcome
C=C1CC[C@@]2(OC1)O[C@H]1CC3[C@@H]4CC=C5C[C@H](O[C@H]6OC[C@@H](O)C(O)[C@@H]6O[C@@H]6O[C@@H](C)[C@H](O)[C@@H](O[C@@H]7O[C@H](CO)[C@@H](O)[C@H](O)[C@H]7O)[C@H]6O)C[C@@H](O)[C@]5(C)C4CC[C@]3(C)[C@H]1[C@@H]2C (stereo partly specified)	inactive [at 9.27 µM]
Cc1c(C)c(NCC(=O)N(C)C2CCN(Cc3ccc(C(N)=O)cc3)CC2)c(C)c(C)c1N	inactive
CC1CCC2(C(=O)O)CCC3(C)C(=CCC4C5(C)CCC(O)C(C)(C(=O)O)C5CCC43C)C2C1(C)O (stereo unspecified)	inactive [at 17.4 µM]
C=C1C[C@]23C[C@H]1CC[C@H]2[C@]1(C)CC[C@H](O)[C@@](C)(C(=O)O)[C@H]1[C@@H]3C(=O)O	inactive
COC(=O)C(CC1(OC(=O)C(C)C)c2ccccc2N2C(=O)C(C)(C)N(O)C21)n1cnc2ccccc2c1=O (stereo unspecified)	inactive [at 17.4 µM]
C=C[C@H]1[C@H](O[C@@H]2O[C@H](CO)[C@@H](O)[C@H](OC(=O)/C=C/c3ccc(O)c(OC)c3)[C@H]2O)OC=C2C(=O)OCC[C@]21O	inactive [at 17.4 µM]
